The values that follow come from PubChem BioAssay.

The test system of assay [1] is XIP peptide (Xip251-270) binding. Description: XIP fragment 251-270 binding compounds – biochemical, small-molecule microarray, fluorescence 635/667 nm, 0.1 µg/mL protein, primary screen (AID 1182). The following applies: fluorescent protein binding, 635 nm, higher = more signal, called active from +8 up or from −8 down.
In another assay the test system is XIP peptide (Xip251-270). Kind of assay: compounds binding XIP fragment 251-270 – biochemical, small-molecule microarray, fluorescence 635/667 nm, 0.5 µg/mL protein, primary screen (AID 1183). The following applies: fluorescence 635 nm, higher = more signal.
Assay [2] can be described thus: blood-stage malaria parasite viability loss – strain 3D7, DAPI fluorescence, 100 nL, primary screen (AID 1184).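 Also: parasites grown inside human red blood cells in medium with human serum.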 The following applies: P. falciparum 3D7 growth, 3 d, higher = more signal.
Assay [3] concerns the target Homeobox protein Hox-A13 (Mus musculus) (UniProt Q62424). Kind of assay: disruptors of Hoxa13 oligonucleotide interaction – biochemical, fluorescence polarization, labeled oligonucleotide, primary screen (AID 1185). The following applies: Hoxa13:DNA binding, 15 min, higher = more signal, called active from +8 up or from −8 down. Background: Fluorescence polarisation rises when a labelled molecule tumbles more slowly, as on binding a larger partner.

Assay [4] is described as follows: blockers of DNA damage checkpoint Chk1 activation – imaging, HeLa, hydroxyurea, phospho-Chk1 antibody, percent positive cells, primary screen (AID 1186). The settings on record: hydroxyurea-induced phospho-Chk1 immunofluorescence imaging, higher = more signal.
A short description of assay [5]: blockers of DNA damage checkpoint Chk1 activation – imaging, HeLa, hydroxyurea, phospho-Chk1 nuclear intensity, primary screen (AID 1187). The settings on record: hydroxyurea-induced phospho-Chk1 immunofluorescence imaging, higher = more signal.

Structures are written as SMILES. Active and inactive are the calls of the source. Unless noted, no rule for the calls is given here.

Chain of Homeobox protein Hox-A13 (Mus musculus) (Q62424 whole entry, looked up): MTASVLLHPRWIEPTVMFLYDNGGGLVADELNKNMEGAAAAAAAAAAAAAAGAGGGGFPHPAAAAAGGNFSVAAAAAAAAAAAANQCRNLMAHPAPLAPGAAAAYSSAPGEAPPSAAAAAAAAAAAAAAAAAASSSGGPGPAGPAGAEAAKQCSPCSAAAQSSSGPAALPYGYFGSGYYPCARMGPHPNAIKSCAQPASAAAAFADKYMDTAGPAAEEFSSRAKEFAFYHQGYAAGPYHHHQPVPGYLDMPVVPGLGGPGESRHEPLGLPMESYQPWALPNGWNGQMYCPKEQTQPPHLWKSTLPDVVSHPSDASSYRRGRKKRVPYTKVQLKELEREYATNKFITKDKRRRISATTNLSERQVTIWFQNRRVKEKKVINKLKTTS

For `O=C1C=C(c2ccccc2)C(=O)c2ccc([C@H]3Oc4ccccc4S(=O)(=O)N4CCC[C@@H]34)cc21`, the composite z-score in assay [1] was -0.668 (inactive); in the assay on XIP peptide (Xip251-270), 0.468. In addition, the z-score is -3.17 in assay [2], -3.05 (inactive) in assay [3], 0.808 (inactive) in assay [4] and 0.885 (inactive) in assay [5].
On to `CCCNC(=O)[C@@]1(c2ccc([N+](=O)[O-])cc2)CC(=O)N(C2CCCCC2)[C@@H]1c1ccc(CO)cc1`, for which the composite z-score in assay [1] is 2.45 (inactive); with XIP peptide (Xip251-270) it was 0.73. The z-score in assay [2] was -0.47; in assay [3] it was -3.27 (inactive); in assay [4], 0.0926 (inactive); in assay [5] it was 0.213 (inactive).
Turning to `CCOC(=O)C1=CC[C@@H](c2ccccc2C(F)(F)F)N(S(=O)(=O)c2ccc(C)cc2)[C@H]1c1ccc(C#N)cc1`, the values for the composite z-score (in assay [1]; in the assay on XIP peptide (Xip251-270)) were 0.205 (inactive) and 0.534, respectively. In addition, the z-score is -2.2 in assay [2], -0.224 (inactive) in assay [3], 0.479 (inactive) in assay [4] and -0.581 (inactive) in assay [5].
For `CCCNC(=O)[C@@H]1c2ccccc2C(=O)N(C(C)C)[C@H]1c1ccc(CO)cc1`, the composite z-score in assay [1] is 0.251 (inactive); in the assay on XIP peptide (Xip251-270), 0.658. The z-score in assay [2] is -0.473; in assay [3] it was -1.88 (inactive); in assay [4], -0.247 (inactive); in assay [5] it was -0.333 (inactive).
`COC(=O)[C@@]1(Cc2ccccc2)[C@@H]2C(=CC(=O)[C@H]2CC(=O)C(=O)N(C)C)CN1C(=O)c1ccccc1`: the composite z-score is 0.0477 (inactive) in assay [1] and 0.345 in the assay on XIP peptide (Xip251-270). Besides, the z-score in assay [2] was -0.99; in assay [3] it was -3.77 (inactive); in assay [4], 0.0041 (inactive); in assay [5], 0.253 (inactive).
For the compound `CCOC(=O)C[C@H]1[C@H](OC(=O)c2cc3ccccc3oc2=O)[C@@H](NC(=O)Cc2ccc(OC)cc2)c2cc(OCCCO)ccc2N1C(=O)c1ccc2ccccc2n1`, the composite z-score is -0.426 (inactive) in assay [1] and 0.255 in the assay on XIP peptide (Xip251-270). Besides, the z-score in assay [2] was -1.01; in assay [3], -4.04 (inactive); in assay [4], 0.134 (inactive); in assay [5], 0.203 (inactive).
In the case of `COC(=O)c1c(CC[C@@H](CO)NC(=O)N[C@H](Cn2cc(C3(O)CCCCC3)nn2)C(C)C)oc(C(C)=O)c1C(=O)OC`, the values for the composite z-score (in assay [1]; in the assay with XIP peptide (Xip251-270)) were 0.0887 (inactive) and 0.837, respectively. The z-score in assay [2] is -2.24; in assay [3] it was -1.69 (inactive); in assay [4], 0.303 (inactive); in assay [5] it was 0.608 (inactive).
As for `COC(=O)Cn1c(C(=O)N(C)C)cc2c1C[C@H]1CN(C(=O)c3ccccc3)[C@@](Cc3ccc(F)cc3)(C(=O)OC)[C@@H]21`, the composite z-score in assay [1] is 1.69 (inactive); with XIP peptide (Xip251-270), -0.196. For the same compound, the z-score in assay [2] was -0.0793; in assay [3], -4.28 (inactive); in assay [4], 0.927 (inactive); in assay [5], 1.08 (inactive).
For `COc1ccc([Si](C)(C)[C@@H]2[C@@H](CCO)O[C@]3(C(=O)N(Cc4ccc(N5CCCCC5=O)cc4)c4ccccc43)[C@H]2C)cc1`, the composite z-score is 2.99 (inactive) in assay [1] and 0.769 in the assay on XIP peptide (Xip251-270). Besides, the z-score in assay [2] is -2.69; in assay [3], -5.03 (inactive); in assay [4], -0.913 (inactive); in assay [5] it was 0.261 (inactive).
As to `C=CCOC(=O)[C@H]1[C@@H]2C(=O)O[C@@H](c3ccccc3)[C@@H](c3ccccc3)N2[C@@H](c2ccc(OCCOC(=O)[C@@H]3C[C@@H]4C(=O)N[C@@H](CCCCN(C)C)C(=O)N4[C@@H]3c3ccc(O)cc3)cc2)[C@]12C(=O)Nc1ccccc12`, the composite z-score in assay [1] was 2.41 (inactive); in the assay with XIP peptide (Xip251-270), 0.878. For the same compound, the z-score in assay [2] is 0.0953; in assay [3] it was 4.03 (inactive); in assay [4] it was -0.768 (inactive); in assay [5], -0.475 (inactive).
Take `O=C1O[C@H](c2ccccc2)[C@H](c2ccccc2)N2[C@H]1[C@@H](C(=O)Nc1nc3ccccc3s1)[C@]1(C(=O)Nc3ccccc31)[C@H]2c1ccc(OCCO)cc1`: the composite z-score in assay [1] was -0.434 (inactive); in the assay with XIP peptide (Xip251-270), 0.652. Further, the z-score was -1.33 in assay [2], 1.24 (inactive) in assay [3], 0.0458 (inactive) in assay [4] and -0.0249 (inactive) in assay [5].
Consider `COCCOC(=O)N1C(=O)[C@@]2(c3ccccc31)[C@H](C(=O)N1CCN(c3ncccn3)CC1)[C@H]1C(=O)O[C@H](c3ccccc3)[C@H](c3ccccc3)N1[C@@H]2c1ccc(O)cc1`, for which the composite z-score in assay [1] is 0.43 (inactive); in the assay on XIP peptide (Xip251-270), 0.854. Also, the z-score is -1.55 in assay [2], -0.883 (inactive) in assay [3], 0.172 (inactive) in assay [4] and 0.371 (inactive) in assay [5].
Turning to `COC(=O)c1nc2oc1CC[C@@H](CO)NC(=O)N(C)Cc1cnnn1C[C@H](Cc1ccccc1)NC2=O`, the composite z-score in assay [1] was 0.618 (inactive); with XIP peptide (Xip251-270), 0.944. For the same compound, the z-score was 1.06 in assay [2], -0.449 (inactive) in assay [3], -0.517 (inactive) in assay [4] and -0.393 (inactive) in assay [5].
For the compound `O=C1O[C@H](c2ccccc2)[C@H](c2ccccc2)N2[C@H]1[C@@H](C(=O)N1CCN(c3ncccn3)CC1)[C@]1(C(=O)Nc3ccc(C#CC4(O)CCCCCC4)cc31)[C@H]2c1ccc(OCCO)cc1`, the values for the composite z-score (in assay [1]; in the assay on XIP peptide (Xip251-270)) were 2.51 (inactive) and 0.781, respectively. Further, the z-score was -2.13 in assay [2], 0.271 (inactive) in assay [3], 0.354 (inactive) in assay [4] and 0.527 (inactive) in assay [5].
As for `NCCCCCCNC(=O)[C@@H]1C[C@@H]2C(=O)N[C@@H](CCCCN)C(=O)N2[C@@H]1c1cccc(OCCO)c1`, the composite z-score was 1.7 (inactive) in assay [1] and 0.832 with XIP peptide (Xip251-270). Moreover, the z-score in assay [2] is 0.139; in assay [3], -3.22 (inactive); in assay [4], -0.545 (inactive); in assay [5], -0.269 (inactive).
As for `COC(=O)c1c2oc(c1C(=O)OC)C(=O)N(Cc1ccccc1)Cc1cn(nn1)C[C@H](Cc1ccccc1)NC(=O)N[C@H](CO)CC2`, the composite z-score in assay [1] was -0.255 (inactive); with XIP peptide (Xip251-270) it was -0.057. Moreover, the z-score in assay [2] was -0.886; in assay [3] it was -4.5 (inactive); in assay [4] it was -0.962 (inactive); in assay [5] it was -0.745 (inactive).
On to `CCCC[C@@H]1C[C@H]1[C@@H](NC(=O)c1ccccc1)c1ccc(C(F)(F)F)cc1`, for which the composite z-score in assay [1] was 2.28 (inactive); with XIP peptide (Xip251-270), -1.51. Further, the z-score is 0.011 in assay [2], 0.0892 (inactive) in assay [3], -0.27 (inactive) in assay [4] and -0.226 (inactive) in assay [5].
